Screening data: PubChem, National Center for Advancing Translational Sciences (NCATS)
A selection: hits, their analogues and other compounds. The true share with any hit is near 3.9%.
HT1080 IDH1KD tx = toxicity to HT-1080 IDH1 knockdown cells (counter line). actives 2% (n = 360,000). HT-1080 IDH1 knockdown viability, ATP luminescence, 48 h. Potency, µM (highest dose often 46.1 µM), for inactives: at the highest dose activity, negative = toxicity, most hits filed as cytotoxic;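 note: 0% = DMSO wells and -100% = cell-free medium wells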
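Viability of IDH1-knockdown HT-1080 fibrosarcoma cells was assessed by CellTiter-Glo after 48 h at 37 °C with titrated compound; concentration-effect curves were classified by fit quality and response size.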
S2 tox = reduces viability in counter-screen for ATXN expression inhibitors; actives 0.49% (n = 400,000); AID 651635; S2 cells (HEK-293 line with an ATXN2-luciferase reporter) viability, CellTiter-Fluor protease fluorescence, 24 h; Potency, µM (doses to about 56.7 µM), usual class: cytotoxic; note: nearly all actives have a fitted effect of over 40% in size
HT1080NT lethal = kills 2HG-producing HT-1080-NT fibrosarcoma cells | Potency, µM (highest dose often 46.1 µM), for inactives: at the top dose activity, negative = less viability, actives largely listed as cytotoxic | HT-1080-NT fibrosarcoma viability, CellTiter-Glo ATP luminescence, 48 h | actives 1.6% (n = 360,000);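 note: NT is the 2HG producing partner of a matched IDH1 knockdown line; 0% = DMSO-treated cells and -100% = media-only wells without cells; nearly all actives have a fitted effect of over 55% in size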
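Fibrosarcoma NT cells, 750 per well in 5% FBS RPMI, were exposed to compound for 48 hours. Viability: CellTiter-Glo luminescence.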
ATXN2 expr inh = reduces ATXN2 reporter expression in HEK-293 cells; AID 1745845; HEK-293 ATXN2-luciferase reporter, luminescence, 24 h; actives 0.72% (n = 360,000); Potency, µM (doses to about 57 µM), without a hit: at the top dose activity change, negative = inhibition, most hits filed as inhibitors; note: % is set by controls: 0 for no effect and ±100 for the full control effect; nearly all actives have a fitted effect of over 55% in size
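ATXN2-luciferase reporter cells (luciferase flanked by upstream and downstream ATXN2 gene portions) were treated 24 h at 37 °C with compounds at up to 57 uM. SteadyGlo luminescence gave expression; GF-AFC fluorescence gave viability.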
HepG2 tox-1 = kills HepG2 cells in TGF-b inhibitor counter-screen. HepG2 CAGA-GFP viability, ATP luminescence, 18 h. Potency, µM (top dose mostly 46.1 µM), for the others: top-dose activity change, negative = cytotoxicity, most hits filed as cytotoxic. actives 0.76% (n = 410,000)
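CellTiter-Glo luminescence gave cytotoxicity after 18 hours at 37 degrees C. The cells were HepG2 CAGA-GFP in 1% FBS DMEM, stimulated with 500 pg/mL TGF-beta after compound addition. %Activity was normalised to no-cell wells (complete cell-killing) and DMSO (no toxicity), and curves were fitted and classified.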
TGFb inhibitor = TGF-b pathway inhibition | HepG2 CAGA-GFP TGF-b/SMAD3 reporter, GFP fluorescence, 18 h; TGF-beta stimulated, 500 pg/mL final | Potency, µM (doses to about 46.1 µM), without a hit: at the highest dose activity, negative = inhibition, hits mostly inhibitors | actives 1.2% (n = 410,000) | AID 588855; note: % is set by controls: 0 for no effect and ±100 for the full control effect; nearly all actives have a fitted effect of over 65% in size
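First, reporter cells (HEPG2 CAGA-GFP) rested 2 h at 37 degrees C. Next, compounds were pinned in and TGF-beta added to 500 pg/mL final. After 18 h, GFP was imaged per cell and summed per well.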
TGFb confirm = confirmation of TGF-b signaling inhibitors in HepG2 reporter cells. shares compounds with TGFb inhibitor. HepG2 CAGA-GFP TGF-b reporter, GFP fluorescence, 18 h; cells stimulated with TGF-beta, 500 pg/mL. Potency, µM (doses to about 46.1 µM), for inactives: at the top dose activity, negative = inhibition, most hits filed as inhibitors. actives 63% (n = 1,600). AID 720534; note: % is set by controls: 0 for no effect and ±100 for the full control effect; nearly all actives have a fitted effect of over 65% in size
HepG2 tox-2 = toxic to HepG2 cells in TGF-b counterscreen; shares compounds with TGFb inhibitor; HepG2 CAGA-GFP viability, ATP luminescence, 18 h; cells stimulated with TGF-beta, 500 pg/mL; Potency, µM (top dose mostly 46.1 µM), inactives show at the highest dose activity, negative = cytotoxicity, actives largely listed as inhibitors; actives 27% (n = 1,600); AID 720535; note: % is set by controls: 0 for no effect and ±100 for the full control effect; nearly all actives have a fitted effect of over 70% in size
TGFb CCL64 inh = blocks TGF-b signaling in CCL64 reporter cells; shares compounds with TGFb inhibitor; CCL64 CAGA-GFP reporter, TGF-b stimulated, GFP fluorescence, 18 h; Potency, µM (doses to about 46.1 µM), without a hit: top-dose activity, negative = inhibition, actives largely listed as inhibitors; actives 41% (n = 1,600); AID 720536; note: nearly all actives have a fitted effect of over 65% in size
COP TGFb inh = validation of TGF-b inhibitors in HepG2 COP promoter reporter; Potency, µM (series often up to 46.1 µM), for inactives: top-dose activity, negative = inhibition, hits mostly inhibitors; HepG2 COP-GFP TGF-b reporter, GFP fluorescence, 18 h; cells stimulated by added recombinant TGF-beta; actives 3% (n = 1,600); AID 720537; shares compounds with TGFb inhibitor; note: nearly all actives have a fitted effect of over 70% in size
Numbers without * were called inactive; i = inactive; ? = inconclusive; nt = no result shown. Calls come from the whole dose curve; as a rule, active = well fitted curve in the direction sought with a large enough effect; inconclusive = small, poorly fitted or top-dose-only effect, or another doubt; inactive = no such curve, though single readings can be large; an effect the other way counts as inactive or inconclusive. Potency is the fitted concentration of half-maximal effect.

SMILES	HT1080 IDH1KD tx	S2 tox	HT1080NT lethal	ATXN2 expr inh	HepG2 tox-1	TGFb inhibitor	TGFb confirm	HepG2 tox-2	TGFb CCL64 inh	COP TGFb inh
COc1cc(OC)cc(C(=O)Nc2cc3c(cc2N2CCCC2)n(C)c(=O)c(=O)n3C)c1	nt	i	nt	6%	4%	-14%	nt	nt	nt	nt
O=C1N[C@@H](Cc2ccccc2)COC(=O)[C@@H](Cc2ccc(F)cc2)CC/C=C/C[C@@H]1CC(=O)N(CCO)Cc1ccccc1	-10%	?	-20%	?	5%	22µM*	16µM*	-27%	23µM*	28%
CC(C)(C)c1ccc(CSc2nnc(-c3ccccn3)n2Cc2ccco2)cc1	?	i	?	?	-27%	?	nt	nt	nt	nt
CS(=O)(=O)c1ccc2nc(NC(=O)Nc3cccc(Cl)c3)sc2c1	11µM*	?	?	-16%	-39%	2.2µM*	16µM*	?	?	21%
CC[C@]12c3[nH]c4ccc(Cl)cc4c3CCN1C(=O)[C@@H](CC(=O)NCC13CC4CC(CC(C4)C1)C3)C[C@@H]2C(=O)N1CCN(C(=O)C2CC2)CC1	23µM*	?	16µM*	25µM*	-21%	10µM*	9.2µM*	?	23µM*	68%
O=C(C[C@H]1C[C@H](C(=O)N2CCOCC2)[C@@]2(CCC3CCCC3)c3[nH]c4cc(-c5ccco5)ccc4c3CCN2C1=O)NCCN1CCOCC1	?	nt	-19%	?	-86%	?	nt	nt	nt	nt
O=C(NC1CCCC(C(F)(F)F)C1)c1ccc([N+](=O)[O-])o1 (stereo unspecified)	?	i	?	-8%	16µM*	10µM*	7.3µM*	23µM*	?	?
CC1CCc2[nH]c3ccc(C(=O)N4CCCC(C(F)(F)F)C4)cc3c2C1 (stereo unspecified)	-23%	i	-8%	6%	8%	14µM*	?	?	21µM*	58%
O=C1C=C(c2ccccc2)CC(c2cccs2)C1n1cnc([N+](=O)[O-])c1 (stereo unspecified)	-3%	i	-2%	-5%	2%	8%	nt	nt	nt	nt
OCC1OC(n2ccc3c2ncn2ncnc32)C(O)C1O (stereo unspecified)	0.65µM*	i	0.58µM*	nt	-64%	5µM*	1.8µM*	0.52µM*	5%	24%
Oc1ccc(CNC2CCCCC2)cc1	2%	i	2%	-11%	-7%	-1%	nt	nt	nt	nt
COC(=O)C1(CC2CC(c3cccc(Br)c3)=NO2)CCN(C(=O)OC(C)(C)C)CC1 (stereo unspecified)	-5%	i	-13%	-23%	-4%	?	23µM*	?	?	51%
COc1cc(-c2cc(OC)c3c(C)oc(C)c3c(=O)c2)ccc1OC(=O)c1ccccc1C	nt	nt	nt	nt	-19%	0%	nt	nt	nt	nt
CC12CCC=CC1C(c1ccc(C(F)(F)F)cc1)N(Cc1ccccc1)C2=O (stereo unspecified)	nt	nt	nt	nt	1%	-8%	nt	nt	nt	nt
COc1ccc(CNC(=O)C[C@H]2C[C@H](C(=O)N3CCOCC3)[C@@]3(CCC4CCCC4)c4[nH]c5cc(-c6ccco6)ccc5c4CCN3C2=O)cc1OC	?	i	?	?	-20%	13µM*	6.5µM*	-21%	?	43%
Cc1nn(-c2ccc(F)cc2)c(C)c1NS(=O)(=O)c1ccc2ccccc2c1	?	?	?	?	-30%	10µM*	?	?	?	20%
COCCCNc1ncnc2sc(C(=O)N3CCCCC3)c(C)c12	nt	i	nt	nt	nt	nt	nt	nt	nt	nt
Cn1cnc([N+](=O)[O-])c1Sc1nc(N)nc2c1ncn2C1OC(CO)C(O)C1O (stereo unspecified)	1.3µM*	?	1.3µM*	-33%	-46%	2µM*	2.9µM*	0.92µM*	3%	65%
COc1cccc(-c2ccnc(-n3ncc(C(=O)NCC(C)(C)CN(C)C)c3C)n2)c1	nt	i	nt	nt	nt	nt	nt	nt	nt	nt
Cc1ccc(CNc2ncnc3sc(C(=O)N4CCC[C@H]4C(N)=O)c(C)c23)o1	nt	i	nt	nt	nt	nt	nt	nt	nt	nt
COc1ccccc1CNS(=O)(=O)c1ccc2c(c1)CC(C)N2C(=O)C1CCC1 (stereo unspecified)	?	i	-15%	-18%	-15%	14µM*	18µM*	-19%	-24%	13%
COc1ccc(C)cc1S(=O)(=O)N(CC(=O)NCc1ccc(Cl)cc1)Cc1ccccc1	?	i	?	0%	-1%	13µM*	?	?	?	43%
O=C1c2cccc(OCc3ccc(F)cc3)c2CCN1Cc1ccc(F)cc1	?	i	-28%	?	-29%	6.3µM*	23µM*	?	13µM*	31%
Cc1cccc(N2CCN(CC(=O)NCC3CCCCC3)CC2)c1C	-15%	i	5%	-20%	-38%	10µM*	-24%	-6%	?	12%
COC(=O)c1cccc(-c2cc(Cl)c3c(c2)CC(CNC(=O)c2cccnc2)O3)c1 (stereo unspecified)	nt	i	nt	nt	nt	nt	nt	nt	nt	nt
CN(C)CCCNc1nc2cc(-c3cncnc3)sc2c(=O)n1C	23%	i	8%	-14%	13%	20%	nt	nt	nt	nt
COc1ccc(C(=O)Nc2ccc(C)c(S(=O)(=O)N3CCOCC3)c2)cc1S(=O)(=O)N1CCCC1	15%	i	7%	-19%	-7%	11µM*	?	2%	?	2%
